Sampled rows, rich in hits. Any-hit rate of the full collection: about 17%.
HepG2 tox: kills HepG2 cells in TGF-b inhibitor counter-screen; AID 588856; 410,000 tested, 0.76% active; Potency, µM (series often up to 46.1 µM), inactives show top-dose activity change, negative = cytotoxicity, usual class: cytotoxic; HepG2 CAGA-GFP viability, ATP luminescence, 18 h
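HepG2 CAGA-GFP cells (1000/well, DMEM with 1% FBS) received compound, then TGF-beta at 500 pg/mL final, and were incubated 18 hours at 37 degrees C. Viability was read by CellTiter-Glo luminescence. Media-only wells were set as complete cell-killing and DMSO as no toxicity.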
ATXN viability: cell viability loss in ATXN counter-screen. AID 651635. S2 cells (HEK-293 line with an ATXN2-luciferase reporter) viability, CellTiter-Fluor protease fluorescence, 24 h. 400,000 tested, 0.49% active. Potency, µM (highest dose often 56.7 µM), hits mostly cytotoxic; further: nearly all actives have a fitted effect of over 40% in size
TDP1 cell noCPT: qHTS for Inhibitors of human tyrosyl-DNA phosphodiesterase 1 (TDP1): qHTS in cells in absence of CPT; DT40 Tdp1-/- hTDP1 cells, no CPT, ATP luminescence, 48 h; Potency, µM (series often up to 46.2 µM), without a hit: at the highest dose activity change, negative = growth inhibition, hits mostly inhibitors; 420,000 tested, 15% active; AID 686978, 2013; further: on the % scale 0 is the no-effect control and ±100 the full control effect; nearly all actives have a fitted effect of over 55% in size
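Chicken DT40 Tdp1-/- cells stably complemented with human TDP1 were seeded at 400 cells/well with DMSO in place of 20 nM camptothecin. After compound pinning, cells grew at least 48 hr at 37 °C; viability read by CellTiter-Glo luminescence.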
TDP1 cell CPT: DT40-hTDP1 cell growth loss with CPT. AID 686979. Potency, µM (highest dose often 46.2 µM), for inactives: top-dose activity change, negative = growth inhibition, usual class: inhibitors. chicken DT40 Tdp1-/-;hTDP1 cells + 20 nM CPT, ATP luminescence, 48 h. 420,000 tested, 12% active; further: on the % scale 0 is the no-effect control and ±100 the full control effect; nearly all actives have a fitted effect of over 55% in size
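Chicken DT40 Tdp1-/- cells stably complemented with human TDP1 were seeded at 400 cells/well in medium containing 20 nM camptothecin, exposed to pin-transferred compounds, and grown at 37 °C for at least 48 hr. Viability was read as ATP luminescence.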
ATXN2 expr inh: reduces ATXN2 reporter expression in HEK-293 cells; HEK-293 ATXN2-luciferase reporter, luminescence, 24 h; Potency, µM (top dose mostly 57 µM), inactives show top-dose activity change, negative = inhibition, most hits filed as inhibitors; 360,000 tested, 0.72% active; further: on the % scale 0 is the no-effect control and ±100 the full control effect; nearly all actives have a fitted effect of over 55% in size
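qHTS (up to 57 uM final) was run with 24 h compound exposure of reporter cells at 37 °C. Each well was multiplexed: SteadyGlo luminescence measured ATXN2-luciferase expression after a fluorogenic Gly-Phe-AFC viability readout (25 uM final).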
TGFb inhibitor: blocks TGF-b signaling; HepG2 CAGA-GFP TGF-b/SMAD3 reporter, GFP fluorescence, 18 h; TGF-beta stimulated, 500 pg/mL final; Potency, µM (doses to about 46.1 µM), without a hit: at the highest dose activity, negative = inhibition, actives largely listed as inhibitors; 410,000 tested, 1.2% active; AID 588855; further: on the % scale 0 is the no-effect control and ±100 the full control effect; nearly all actives have a fitted effect of over 65% in size
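Cell-based qHTS in HEPG2 carrying a CAGA-GFP Smad reporter; compounds added before 500 pg/mL final TGF-beta, 18 h incubation at 37 degrees C, GFP fluorescence quantified per cell by imaging cytometry.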
The depositor's hits bear a star; ! = a repeat was not active; [ ] = dose if it differs, or a comment. The call rests on the fitted dose curve; in most records, active means well fitted curve in the direction sought with a large enough effect; inconclusive means small, poorly fitted or top-dose-only effect, or another doubt; inactive means no such curve, though single readings can be large; an effect the other way counts as inactive or inconclusive. Potency means the concentration at half of the fitted maximal effect.

Results for CCCNC(=O)NC(=O)CSc1nc2ccccc2c(=O)n1Cc1ccncc1 ?
HepG2 tox: -33.5%; ATXN viability: inactive; TDP1 cell noCPT: -21.0%; TDP1 cell CPT: -24.8%; ATXN2 expr inh: 2.9%; TGFb inhibitor: 13.4%

Results for Fc1ccc(-n2ncc3c(Nc4ccc5c(c4)OCCO5)ncnc32)cc1 ?
HepG2 tox: -3.5%; ATXN viability: inactive; TDP1 cell noCPT: 29.1µM*; TDP1 cell CPT: 13µM*; ATXN2 expr inh: 7.7%; TGFb inhibitor: inconclusive

Results for Cc1ccccc1S(=O)(=O)N(C)C[C@@H]1OCc2cn(nn2)CCCC(=O)N([C@H](C)CO)C[C@H]1C ?
HepG2 tox: -12.0%; ATXN viability: inactive; TDP1 cell noCPT: -6.5%; TDP1 cell CPT: -4.7%; ATXN2 expr inh: 2.9%; TGFb inhibitor: 7.5%

Results for Cc1ccc(-n2c(=O)c3cccnc3n2CC(=O)Nc2cc(C)cc(C)c2)cc1 ?
HepG2 tox: -37.1%; ATXN viability: inactive; TDP1 cell noCPT: -100.0%; TDP1 cell CPT: inconclusive; ATXN2 expr inh: -5.3%; TGFb inhibitor: inconclusive

Results for c1ccc(-c2ccc(-c3csc4ncnc(Sc5nnnn5-c5ccccc5)c34)cc2)cc1 ?
HepG2 tox: -10.8%; TDP1 cell noCPT: 6.31µM*; TDP1 cell CPT: 7.08µM*; TGFb inhibitor: inconclusive

How did CNS(=O)(=O)c1cn(CC(=O)N2CCN(c3cccc(Cl)c3)CC2)cc1S(=O)(=O)NC do in these assays?
HepG2 tox: -13.1%; TDP1 cell noCPT: 25.9µM*; TDP1 cell CPT: inconclusive; TGFb inhibitor: 0.0%

What do the screens show for `Cc1nc2nc(C(F)(F)F)[nH]n2c(=O)c1Cc1ccccc1`?
HepG2 tox: 1.7%; ATXN viability: inactive; TDP1 cell noCPT: -19.4%; TDP1 cell CPT: -4.6%; ATXN2 expr inh: 5.8%; TGFb inhibitor: 4.5%

What do the screens show for `CCC(=O)c1ccc(OCc2cn(CC(=O)c3ccc(O)cc3)nn2)cc1`?
HepG2 tox: -5.0%; ATXN viability: inactive; TDP1 cell noCPT: -4.2%; TDP1 cell CPT: -23.0%; ATXN2 expr inh: -10.5%; TGFb inhibitor: -10.1%

Results for COc1ccc(-n2c(=O)[nH]c3cc(C(=O)NCCc4ccccc4)ccc3c2=O)cc1OC ?
HepG2 tox: -46.7%; ATXN viability: inactive; TDP1 cell noCPT: 18.4µM*!; TDP1 cell CPT: inconclusive; ATXN2 expr inh: 9.7%; TGFb inhibitor: -12.1%

What do the screens show for `CCOc1ccc(N2C(=O)/C(=C\c3ccc(OC)c(O)c3)S(=O)(=O)C2c2cccc([N+](=O)[O-])c2)cc1` (stereo unspecified)?
HepG2 tox: 3.7%; TDP1 cell noCPT: inconclusive; TDP1 cell CPT: -28.5%; ATXN2 expr inh: -13.7%; TGFb inhibitor: 5.3%

How did COc1ccc(-n2nc([N+](=O)[O-])c(=NCCc3cccc(C)c3)n2O)cc1 do in these assays?
HepG2 tox: -3.7%; ATXN viability: inconclusive; TDP1 cell noCPT: inconclusive; TDP1 cell CPT: inconclusive; ATXN2 expr inh: -18.0%; TGFb inhibitor: -4.5%

Results for Cc1ccc(NC(=O)c2ccc(CSc3nnnn3C)cc2)cc1 ?
HepG2 tox: 0.1%; ATXN viability: inactive; TDP1 cell noCPT: -7.8%; TDP1 cell CPT: -9.4%; ATXN2 expr inh: 15.3%; TGFb inhibitor: 7.4%

Results for COc1cc(OC)cc(-c2nnc(SCc3cccnc3)o2)c1 ?
HepG2 tox: -55.8%; ATXN viability: inactive; TDP1 cell noCPT: -24.5%; TDP1 cell CPT: 25.9µM*; ATXN2 expr inh: 11.4%; TGFb inhibitor: 0.0%

How did COc1ccc(OC)c(C(=O)c2oc3ccccc3c2NC(C)=O)c1 do in these assays?
HepG2 tox: -7.7%; TDP1 cell noCPT: 16.4µM*; TDP1 cell CPT: 23.1µM*; TGFb inhibitor: 0.0%
